Data reported in PubChem BioAssay (NCATS).
Records with an inconclusive call do not appear. A call without a number means that no potency is given here. The source made the active and inactive calls. Calls come from the whole dose curve; as a rule, active = well fitted inhibition curve with a large enough effect; inconclusive = small, poorly fitted or top-dose-only effect; inactive = flat fitted curve, though single readings scatter.

biological target: Glutathione peroxidase 1 (Homo sapiens) (UniProt P07203); test: Primary qHTS Assay for Inhibitors of Recombinant Selenoprotein Glutathione Peroxidase 1 (GPX1) (AID 1845191); conditions: recombinant GPX1, GR-coupled NADPH fluorescence, 15 min; series mostly up to 48.8 µM; note: nearly all actives have a fitted effect of over 65% in size
Sequence (P07203 whole entry, looked up): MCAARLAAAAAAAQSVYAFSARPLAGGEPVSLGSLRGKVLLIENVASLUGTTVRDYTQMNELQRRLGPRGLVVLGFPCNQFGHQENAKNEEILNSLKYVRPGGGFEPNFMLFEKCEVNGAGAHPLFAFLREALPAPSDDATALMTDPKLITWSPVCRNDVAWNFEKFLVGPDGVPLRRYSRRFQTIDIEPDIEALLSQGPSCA
Method in brief: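 10 nM GPX1 + cpd, 30 min RT; start w/ 1 mM GSH, 0.5 mM cumene hydroperoxide, 0.5 mM NADPH, 100 nM GR, 0.01% BSA; buffer 50 mM Tris-HCl pH 7.5, 2 mM EDTA, 150 mM NaCl; Fl 340/450, 0 & 15 min.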
Potency is the fitted concentration of half-maximal effect.

Row | Structure (SMILES) | Potency
1 | CCc1nc2c(sc3nc4c(cc32)COC(C)(C)C4)c(=O)n1Cc1ccco1 | inactive
2 | O=C(c1cccc(Br)c1)N1CCC(N2CCCC2)CC1 | inactive
3 | COc1ccc(Nc2cc(C)c3cc(NC(=O)c4cc(OC)cc(OC)c4)ccc3n2)cc1 | inactive
4 | CC[C@H]1OC(=O)[C@H](C)[C@@H](O[C@H]2C[C@@](C)(OC)[C@@H](O)[C@H](C)O2)[C@H](C)[C@@H](O[C@@H]2O[C@H](C)C[C@H](N(C)C)[C@H]2O)C(C)(O)C[C@@H](C)/C(=N\OCOCCOC)[C@H](C)[C@@H](O)[C@]1(C)O (stereo partly drawn) | inactive
5 | O=C1NC(Nc2ccccc2)=N/C1=C\c1ccc2c(c1)OCO2 | inactive
6 | CCn1cc(-c2cccc(C(F)(F)F)c2)c2sc(C(N)=NC3CCS(=O)(=O)CC3)cc2c1=O | 20.2 µM (active)
7 | CCC1OC(=O)C(C)C(OC2CC(C)(OC)C(O)C(C)O2)C(C)C(OC2OC(C)CC(N(C)C)C2O)C(C)(O)CC(C)C2NC(COCCOC)OC(C2C)C1(C)O (stereo not drawn) | inactive
8 | CCc1ccccc1N1C(=O)N(Cc2cc(=O)n3ccccc3n2)c2ccccc2S1(=O)=O | inactive
9 | CC[C@H](C)C1NC(=O)[C@H](Cc2ccc(O)cc2)NC(=O)[C@@H](N)CSSC[C@@H](C(=O)N2CCC[C@H]2C(=O)N[C@@H](CC(C)C)C(=O)NCC(N)=O)NC(=O)[C@H](CC(N)=O)NC(=O)[C@H](CCC(N)=O)NC1=O (stereo partly drawn) | inactive
10 | O=C(O)C1=C(CSc2nnnn2CS(=O)(=O)O)CS[C@@H]2[C@@H](NC(=O)[C@H](O)c3ccccc3)C(=O)N12 | 11.4 µM (active)
11 | CCO/N=C(\C(=O)N[C@@H]1C(=O)N2C(C(=O)O)=C(Sc3nc(-c4cc[n+](C)cc4)cs3)CS[C@H]12)c1nsc(NP(=O)(O)O)n1 | 4.04 µM (active)
12 | CC(=O)O[C@]1(C(C)=O)CC[C@H]2[C@@H]3C=C(C)C4=CC(=O)CC[C@@H]4[C@H]3CC[C@@]21C | inactive
13 | C=C1C/C(=C\C=C2/CCC[C@]3(C)[C@@H]([C@H](C)/C=C/C(C)C(C)C)CC[C@@H]23)[C@@H](O)C[C@@H]1O (stereo partly drawn) | inactive
14 | CC(C)C(=O)SCCCCCCC(=O)Nc1nc(-c2ccccc2)cs1 | inactive
15 | O=C(CCCCCCSc1ccc2ccccc2c1)NO | inactive
16 | CC(C)OC(=O)[C@H](C)N[P@@](=O)(OC[C@H]1O[C@@H](n2ccc(=O)[nH]c2=O)[C@](C)(F)[C@@H]1O)Oc1ccccc1 | inactive
17 | CNC(=O)c1ccccc1Oc1nc(Nc2cc(OC)c(OC)c(OC)c2)ncc1Br | inactive
18 | CN1CC(O)c2cc(N=NC(=N)N)c(O)cc21 (stereo not drawn) | inactive
19 | CCOC(=O)N[C@@H]1CC[C@@H]2[C@@H](C1)C[C@H]1C(=O)O[C@H](C)C1[C@H]2/C=C/c1ccc(-c2cccc(F)c2)cn1 (stereo partly drawn) | inactive
20 | NC(=O)C1(N2CCCCC2)CCN(CCCN2c3ccccc3CCc3ccccc32)CC1 | inactive
21 | CO[C@H]1C[C@H](O[C@@H]2[C@H](C)O[C@H](O[C@@H]3/C(C)=C/C[C@@H]4C[C@@H](C[C@]5(C=C[C@H](C)[C@@H](C6CCCCC6)O5)O4)OC(=O)[C@@H]4C=C(C)C(O)[C@H]5OC/C(=C\C=C\[C@@H]3C)[C@]54O)C[C@@H]2OC)O[C@@H](C)[C@@H]1O (stereo partly drawn) | inactive
22 | CN[C@H]1C(=O)N[C@@H]2Cc3ccc(cc3)Oc3cc4cc(c3O[C@@H]3O[C@H](C(=O)O)[C@@H](O)[C@H](O)[C@H]3NC(=O)CCCCCCCCC(C)C)Oc3ccc(cc3Cl)[C@@H](O)[C@@H]3NC(=O)[C@H](NC(=O)[C@@H]4NC(=O)[C@@H](NC2=O)c2cc(cc(O)c2Cl)Oc2cc1ccc2O)c1ccc(O)c(c1)-c1c(O[C@H]2O[C@H](CO)[C@@H](O)[C@H](O)[C@@H]2O)cc(O)cc1[C@@H](C(=O)NCCCN(C)C)NC3=O | inactive
23 | C/C=C(\C)C(=O)O | inactive
24 | OC(c1ccccc1)(c1ccccc1)C12CC[N+](CCOCc3ccccc3)(CC1)CC2 | inactive
25 | Cc1cc(C)n(CCc2nc3c4ccccc4nc(N4CCN(c5cccc(C)c5C)CC4)n3n2)n1 | inactive
26 | COc1ccc(-c2c(C)nn3c4c(cnc23)C(=O)CC(c2ccc(C)cc2)C4)cc1 (stereo not drawn) | inactive
27 | CC(C)CCC[C@@H](C)[C@H]1CC[C@H]2[C@@H]3CC=C4C[C@@H](O)CC[C@]4(C)[C@@H]3CC[C@]12C | inactive
28 | C=CC[N@@+]12CC[C@]34c5ccccc5N5/C=C6\C7N(/C=C(\C53)[C@@H](C[C@@H]41)/C(=C/CO)C2)c1ccccc1[C@@]71CC[N@@+]2(CC=C)C/C(=C\CO)[C@@H]6C[C@@H]12 (stereo partly drawn) | inactive
